Our source for the Potency, outcome and max response values is PubChem BioAssay (NCATS).

SMILES strings stand for the structures. Where “and” joins values, the source holds several entries; their conditions need not be identical. Equal values may be shown once. Inconclusive results are not listed. Values without a mark were called inactive. Calls of active or inactive are those of the source. The call rests on the fitted dose curve; in most records, active means well fitted inhibition curve with a large enough effect; inconclusive means small, poorly fitted or top-dose-only effect; inactive means flat fitted curve, though single readings scatter.

One test deals with GB4. Kind of test: qHTS profiling for inhibitors of Plasmodium falciparum proliferation (AID 504749).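 Further: 0% = DMSO vehicle and full inhibition = artemisinin control.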 The note with it: P. falciparum in erythrocytes, SYBR Green DNA, 72 h; series mostly up to 28.7 µM. The gist of the method: (§1)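 Fluorescence of SYBR Green-bound parasite DNA, read at 485/535 nm, served as the growth measure. Infected erythrocytes were cultured with compound 72 h; artemisinin (0.29 uM) and DMSO wells defined the normalization range.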

A further test relates to HB3. Described as above. The following applies: P. falciparum in erythrocytes, SYBR Green DNA, 72 h; series mostly up to 28.7 µM. The gist of the method:
as §1

The next test has as its system ICS. Described as above. The note with it: P. falciparum in erythrocytes, SYBR Green DNA, 72 h; series mostly up to 28.7 µM. The method in brief: as §1
The test system of a further test is JCK. Described as above. The following applies: P. falciparum in erythrocytes, SYBR Green DNA, 72 h; series mostly up to 28.7 µM. The gist of the method: as §1
Another test concerns N140. The description is as above. The following applies: P. falciparum in erythrocytes, SYBR Green DNA, 72 h; series mostly up to 28.7 µM. The gist of the method:
as §1

The subject of the next test is P93_24. The description is as above. The following applies: P. falciparum in erythrocytes, SYBR Green DNA, 72 h; series mostly up to 28.7 µM. The gist of the method: as §1
A further test relates to PAD. Described as above. The note with it: P. falciparum in erythrocytes, SYBR Green DNA, 72 h; series mostly up to 28.7 µM. The gist of the method:
as §1

The next test concerns PC15. The description is as above. The note with it: P. falciparum in erythrocytes, SYBR Green DNA, 72 h; series mostly up to 28.7 µM. The method in brief:
as §1

The next test relates to PC26. The description is as above. The following applies: P. falciparum in erythrocytes, SYBR Green DNA, 72 h; series mostly up to 28.7 µM. The gist of the method:
as §1

A further test has as its system PC49. The test is described as above. The note with it: P. falciparum in erythrocytes, SYBR Green DNA, 72 h; series mostly up to 28.7 µM. The method in brief: as §1
The next test deals with SC27B. The test is described as above. The following applies: P. falciparum in erythrocytes, SYBR Green DNA, 72 h; series mostly up to 28.7 µM. The method in brief:
as §1

The next test concerns TAB109. Described as above. The note with it: P. falciparum in erythrocytes, SYBR Green DNA, 72 h; series mostly up to 28.7 µM. The method in brief: as §1
A further test deals with TAB113. The description is as above. The following applies: P. falciparum in erythrocytes, SYBR Green DNA, 72 h; series mostly up to 28.7 µM. The method in brief:
as §1

The next test deals with TAB165. Described as above. The following applies: P. falciparum in erythrocytes, SYBR Green DNA, 72 h; series mostly up to 28.7 µM. The method in brief: as §1
The test system of a further test is W2. The test is described as above. The note with it: P. falciparum in erythrocytes, SYBR Green DNA, 72 h; series mostly up to 28.7 µM. The method in brief: as §1
The subject of the next test is CRL-7250. As to the kind of experiment: Cytotoxic Profiling of Annotated Libraries Using Quantitative High-Throughput Screening (AID 1296008). Further: potency means the concentration at half of the fitted maximal effect. On max response: on the % scale 0 is the no-effect control and ±100 the full control effect. The note with it: Five cell lines viability, CellTiter-Glo ATP luminescence, 48-72 h; max response: stronger effect = lower value. The gist of the method: (§2)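 Compounds were pin-transferred onto cells and incubated 48 or 72 hr at 37 degree Celsius, 95% humidity. CellTiter-Glo was added, plates sat 10 min at room temperature, then ATP-coupled luminescence was imaged as the viability read-out.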

The test system of the next test is HEK293. The test is described as above. The following applies: Five cell lines viability, CellTiter-Glo ATP luminescence, 48-72 h; max response: stronger effect = lower value. The method in brief:
as §2

The subject of another test is HaCat. Described as above. The following applies: Five cell lines viability, CellTiter-Glo ATP luminescence, 48-72 h; max response: stronger effect = lower value. The gist of the method: as §2
The subject of a further test is KB-3-1. The description is as above. The following applies: Five cell lines viability, CellTiter-Glo ATP luminescence, 48-72 h; max response: stronger effect = lower value. The method in brief:
as §2

Another test has as its system P94_40. Kind of test: qHTS profiling for inhibitors of Plasmodium falciparum proliferation (AID 504749).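 Further: 0% = DMSO vehicle and full inhibition = artemisinin control.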 The note with it: P. falciparum in erythrocytes, SYBR Green DNA, 72 h; series mostly up to 28.7 µM. The method in brief: as §1
Further: nearly all actives have a fitted effect of over 60% in size.

For the compound `Cc1cc(O)ccc1Cl`, the Potency result in the test with GB4, in the test on HB3, in the test with ICS, in the test with JCK, with N140 and in the test on P93_24 was “inactive” each time. Also, the Potency result in the test on PAD, in the test with PC15, in the test on PC26, in the test with PC49, in the test on SC27B and with TAB109 was “inactive” throughout. Besides, the Potency entry with TAB113, with TAB165 and in the test on W2 was “inactive” each time. In the test on CRL-7250, the result was inactive. The figures for the max response with HEK293, in the test with HaCat and with KB-3-1 were 0.405%, 2.83% and -3.49%, respectively.
On to `Nc1c(Cl)c(Cl)c(Cl)c(Cl)c1Cl`, for which the max response in the test with CRL-7250 was -6.12%; with HEK293, -6.61%; in the test on HaCat, -3.9%; in the test with KB-3-1 it was -13%.
Consider `CC(N[C@H]1C[C@H]1c1ccccc1)c1ccc2c(c1)OCCO2` (stereo partly drawn), for which the max response with CRL-7250 is 1.35% and -26.3%; with HEK293, 0.032% and -12.5%; in the test with KB-3-1, 2.53% and -2.54%. The call in the test on HaCat was inactive.
`C[C@]12CC[C@H]3[C@@H](CCC4=CC(=O)CC[C@@]43C)[C@H]1CC[C@H]2OC(=O)CCC1CCCC1`: the max response with CRL-7250 is 2.84%; in the test on HaCat, 4.09%; in the test on KB-3-1, 9.03%. Also, the compound was classed as inactive with HEK293.
In the case of `CC[C@@]1(O)C(=O)OCc2c1cc1n(c2=O)Cc2cc3ccccc3nc2-1`, the Potency was 418 nM (active) with CRL-7250, 41.8 nM (active) with HEK293, 46.9 nM (active) with HaCat and 469 nM (active) in the test on KB-3-1.
For the compound `CC(C)[C@]12O[C@@H]1[C@@H]1O[C@]13[C@]1(O[C@H]1C[C@@H]1C4=C(CC[C@@]13C)C(=O)OC4)[C@H]2O`, the max response in the test with CRL-7250 is -124%; in the test on HEK293, -111%; with HaCat, -144%. Besides, the Potency in the test with KB-3-1 is 1 nM (active).
Take `COC(=O)[C@@H](N)CCCN=C(N)N[N+](=O)[O-]`: the Potency entry in the test with GB4, in the test on HB3, in the test with ICS, with JCK, in the test on N140 and in the test on P93_24 was “inactive” throughout. The Potency result with P94_40, in the test on PAD, with PC15, in the test with PC26, with PC49 and in the test with SC27B was “inactive” each time. Besides, the Potency entry in the test on TAB109, in the test on TAB113, in the test on TAB165 and with W2 was “inactive” each time. For the same compound, the result in the test on CRL-7250 was inactive. Besides, the max response is 0.845% with HEK293, -4.22% with HaCat and 9.25% in the test on KB-3-1.
On to `C[C@@H]1O[C@@H](O[C@@H]2C=C3CC[C@@H]4[C@@H](CC[C@]5(C)[C@H](c6ccc(=O)oc6)CC[C@@]45O)[C@@]3(C)CC2)[C@H](O)[C@H](O)[C@H]1O`, for which the Potency with CRL-7250 was 11.8 nM (active); in the test on HEK293, 16.6 nM (active); with HaCat, 46.9 nM (active); with KB-3-1 it was 26.4 nM (active).
On to `Nc1ccc(Sc2ccc(N)cc2)cc1`, for which the max response with CRL-7250 is -36.8%; in the test on HEK293, -4.95%; in the test on KB-3-1, -8.88%.
Consider `COc1ccc(C(=O)c2c(C)n(CCN3CCOCC3)c3cc(I)ccc23)cc1`, for which the max response in the test with CRL-7250 was 4.04%. The result with HaCat was inactive.
For `CC(C)(O)C=CC(=O)[C@](C)(O)[C@H]1[C@H](O)C[C@]2(C)[C@@H]3CC=C4[C@@H](C=C(O)C(=O)C4(C)C)[C@]3(C)C(=O)C[C@@]12C`, the Potency in the test on CRL-7250 was 418 nM (active); with HEK293, 1870 nM (active); in the test on KB-3-1 it was 132 nM (active).
For the compound `CCN(CC)C(=O)c1ccc(C2=CC3(CCNCC3)Oc3cccc(O)c32)cc1`, the max response in the test with CRL-7250 was 3.09% and -1.02%; with HaCat, -0.307%; in the test with KB-3-1 it was 5.76% and 9.58%. Further, the compound was classed as inactive in the test with HaCat.
For `COc1ccc2c(c1)CN(C)CC2c1ccc(Cl)c(Cl)c1` (stereo not drawn), the compound was called inactive with CRL-7250, with HaCat and with KB-3-1.
Turning to `COc1ccc(CC2NCCc3cc(OC)c(OC)cc32)cc1OC` (stereo not drawn), the max response in the test on CRL-7250 was -3.56%; in the test on KB-3-1 it was -3.69%. The call in the test on HaCat was inactive.
Turning to `Cc1c(C(=O)c2cccc3ccccc23)c2cccc3c2n1[C@H](CN1CCOCC1)CO3`, the Potency was 20900 nM (active) with CRL-7250, 18700 nM (active) in the test with HEK293 and 13200 nM (active) with KB-3-1.
For `COCC1(CO)C(=O)C2CCN1CC2` (stereo not drawn), the max response in the test on CRL-7250 was -4.01%; in the test on KB-3-1 it was 3.43%. The compound was called inactive in the test on HaCat.
Regarding `CC=C(C)C(=O)O[C@H]1C(C)=C2[C@@H]3OC(=O)[C@@](C)(O)[C@@]3(O)[C@@H](OC(=O)CCC)C[C@](C)(OC(C)=O)[C@@H]2[C@@H]1OC(=O)CCCCCCC`, the Potency with CRL-7250 is 148 nM (active); with HaCat, 8330 nM (active).
Turning to `Cc1c(C(=O)Nc2cccc(C(F)(F)F)c2)cc(-c2ccccc2)n1CCCN1CCOCC1`, the max response is -26% and -3.59% in the test with CRL-7250; -13.2% with KB-3-1. In the test with HEK293, the Potency was 14.8 µM (active) and 14.6 µM (active).
For `CCCCCCCCCC(CC)c1ccc(S(=O)(=O)O)cc1` (stereo not drawn), the Potency result with GB4, with HB3, in the test with ICS, with JCK, in the test on N140 and in the test with P93_24 was “inactive” throughout. The Potency result in the test with P94_40, with PAD, in the test with PC15, in the test with PC26, with PC49 and in the test with SC27B was “inactive” each time. Besides, the Potency result in the test on TAB109, with TAB113, in the test on TAB165 and in the test with W2 was “inactive” each time. In addition, the max response is -1.12% in the test on CRL-7250; -1.21% and -21.2% in the test with KB-3-1. Also, the compound was called inactive in the test with HaCat.
Consider `CC(=O)OCC1=C(C(=O)O)N2C(=O)[C@@H](N)[C@@H]2SC1`, for which the Potency entry in the test with GB4, in the test on HB3, with ICS, in the test with JCK, in the test with PC15 and in the test with PC26 was “inactive” each time. The Potency result in the test with PC49 and in the test on W2 was “inactive” in each case. In addition, in the test on CRL-7250, the compound was called inactive. The max response with HaCat is -5.82%; with KB-3-1, 0.594%.
Turning to `S=C(SSC(=S)N1CCCCC1)N1CCCCC1`, the figures for the max response in the test on CRL-7250 and in the test on KB-3-1 were -1.9% and -9.18%, respectively. Further, the Potency in the test on HEK293 was 944 nM (active).
Take `O=S(=O)(O)C(F)(F)C(F)(F)C(F)(F)C(F)(F)C(F)(F)C(F)(F)C(F)(F)C(F)(F)F`: the max response in the test on CRL-7250 was -8.73%; in the test on HaCat it was 0.89%; in the test on KB-3-1, -10.5%.
